# Assay results reported in PubChem BioAssay (Tox21).
# Records with an inconclusive call do not appear. Where a call stands in place of a potency, no number is given. Values without a mark were called inactive. Calls of active or inactive are those of the source. Calls follow the shape of the dose curve; as a rule, active = well fitted cell-killing curve with a large enough effect in the repeat runs; inconclusive = weak or mixed curves, or effect the other way; inactive = no such curve, though single readings can be large or run the other way.
# Assay: qHTS assay to identify small molecule antagonists of the vitamin D receptor (VDR) signaling pathway - cell viability counter screen (AID 743225); also: nearly all actives have a fitted effect of over 50% in size
# Settings: VDR-bla HEK293T viability, CellTiter-Glo luminescence, 16 h; series mostly up to 61 µM; viability change, negative = cytotoxic: at the top concentration
# Source text: U.S. Tox21 Program National Center for Advancing Translational Sciences [NCATS] NIH Chemical Genomics Center [NCGC] U.S. Environmental Protection Agency [EPA] National Institutes of Environmental Health Sciences [NIEHS] National Toxicology Program [NTP] U.S. Food and Drug Administration [FDA] Tox21 Assay Overview: The vitamin D receptor (VDR), a member of nuclear hormone receptor superfamily, plays a critical role in calcium homeostasis and bone metabolism. It is also involved in cell differentiation and growth, and thrombogenicity. To identify the compounds that inhibit VDR signaling, the VDR-UAS-bla HEK 293T cell line (Invitrogen, Carlsbad, CA, USA) containing a beta-lactamase reporter gene under the control of an upstream activator sequence (UAS) was used to screen the Tox21 10K compound library. The cytotoxicity of the Tox21 compound library against the VDR-bla cell line was tested in parallel by measuring the cell viability using CellTiter-Glo assay (Promega, Madison, WI) in the same wells.
# Tox21 Assay Protocol Summary: VDR-bla cells were dispensed at 2,000 cells/5 uL of assay medium per well into black wall/clear-bottom 1536-well plates using a Multidrop Combi (Thermo Fisher Scientific, Waltham, MA) dispenser. After the assay plates were incubated at a 37C and 5% CO2 for 4 h, 23 nL of compounds dissolved in DMSO, positive controls or DMSO only was transferred to the assay plate by a Pintool station (Kalypsys, San Diego, CA), followed by addition of 1 uL of 1-alpha, 25-Dihydroxy Vitamin D3 (3 nM, final concentration in the wells) using a Bioraptr Flying Reagent Dispenser (FRD) workstation (Beckman Coulter, Indianapolis, IN). The plates were incubated at 37C and 5% CO2 for 16 h, and then 1 uL of LiveBLAzerTM B/G FRET substrate was added using a Bioraptr FRD. The plates were incubated at room temperature for 2 h and fluorescence intensity was measured by an Envision plate reader (PerkinElmer, Shelton, CT). For cell viability readout that measures cytotoxicity, 3 ul/well of CellTiter-Glo reagent was added into the assay plates using a Bioraptr FRD. After 30 min incubation at room temperature, the luminescence intensity in the plates was measured using a ViewLux plate reader (PerkinElmer).
# Potency is read from the fitted curve at half-maximal effect.
SMILES,Potency,"viability change, negative = cytotoxic"
Cc1cc(O)c2c(c1)C(=O)c1cc(O)cc(O)c1C2=O,inactive,–
Cn1c([N+](=O)[O-])cnc1COC(N)=O,inactive,–
O=[N+]([O-])C(CO)(CO)CO,–,0.17%
Cc1ccc(C)c(C)c1,inactive,–
OCCOCCOCCOCCO,inactive,–
O=C(c1cc(O)c(O)c(O)c1)c1ccc(O)c(O)c1O,inactive,–
S=c1nc[nH]c2nc[nH]c12,4.25 µM (active),–
CC(C)Cc1ccccc1,inactive,–
NC(=O)/N=N/C(N)=O,inactive,–
C[C@@H]1O[C@@H](OC[C@H]2O[C@@H](Oc3c(-c4ccc(O)c(O)c4)oc4cc(O)cc(O)c4c3=O)[C@H](O)[C@@H](O)[C@@H]2O)[C@H](O)[C@H](O)[C@H]1O,–,-2.73%
CCCCNC(N)=O,inactive,–
c1ccc2[nH]cnc2c1,inactive,–
CNC[C@H](O)[C@@H](O)[C@H](O)[C@H](O)CO,inactive,–
C/C=C(C)/C=C/C=C(C)C,inactive,–
c1ccc2ccccc2c1,inactive,–
CS(=O)(=O)Nc1ccc([N+](=O)[O-])cc1Oc1ccccc1,inactive,–
CC1=C(CC(=O)O)c2cc(F)ccc2/C1=C\c1ccc(S(C)=O)cc1 (stereo not given),inactive,–
O=S(=O)(Oc1ccc(Cl)cc1Cl)c1ccccc1,inactive,–
C=CC(=O)OCCCCCCCC(C)C,inactive,–
CCCCC(CC)COC(=O)CCCCCCCC(=O)OCC(CC)CCCC (stereo not given),inactive,–

SMILES,Potency,"viability change, negative = cytotoxic"
CCCCOCCO,inactive,–
OC[C@@H](O)[C@H](O)[C@H](O)[C@@H](O)CO,inactive,–
Clc1cc(Cl)c(Cl)cc1Cl,inactive,–
Cc1ccc(C(=O)O)o1,inactive,–
O=S(=O)(O)CCS,inactive,–
Cc1cc(O)cc(C)c1Cl,inactive,–
O=[N+]([O-])c1cccc(Cl)c1,inactive,–
CCCCCC/C=C/CCCCCCCC(=O)O,inactive,–
NS(=O)(=O)c1cc2c(cc1Cl)NC=NS2(=O)=O,inactive,–
Nc1c(S(=O)(=O)O)cc(Br)c2c1C(=O)c1ccccc1C2=O,inactive,–
O=C1N=C(O)CN1/N=C/c1ccc(-c2ccc([N+](=O)[O-])cc2)o1,inactive,–
CCCCCCCCCCC=CC1CC(=O)OC1=O (stereo not given),inactive,–
CC(C)(C)C(=O)C1C(=O)c2ccccc2C1=O,inactive,–
C[C@@H](O)[C@H]1C(=O)N2C(C(=O)O)=C(S[C@@H]3CN[C@H](C(=O)N(C)C)C3)[C@H](C)[C@H]12,–,2.56%
CCOC(=O)C1OC1c1ccccc1 (stereo not given),inactive,–
CCCCC(CC)COC(=O)/C=C\C(=O)OCC(CC)CCCC (stereo not given),inactive,–
CC1COc2ccccc2N1C(=O)C(Cl)Cl (stereo not given),inactive,–
CS(=O)(=O)c1ccc([C@@H](O)[C@@H](CO)NC(=O)C(Cl)Cl)cc1,–,18.6% [at 78.8 µM]
CCCCCCCCCC(=O)O,inactive,–
CC(C)n1c(/C=C/[C@@H](O)C[C@@H](O)CC(=O)O)c(-c2ccc(F)cc2)c2ccccc21,–,-10.9%
